The results in this text go back to ChEMBL document CHEMBL3433997, “St. Jude Leishmania screening dataset” (2016).

Molecules are shown by their SMILES.

What all share (format): functional
Assay [1] addresses Solute carrier family 2, facilitated glucose transporter member 1 (Homo sapiens) (UniProt P11166). The assay can be described thus: ST_JUDE_LEISH: Cytotoxicity at 2uM final concentration against transgenic Leishmania Mexicana promastigotes LmGLUT1 that are glucose transport deficient and complemented with the human glucose transporter GLUT1. Activity is measured by DNA content using SYBR green in vitro.

Assay [2] deals with Hexose transporter 1 (Plasmodium falciparum) (UniProt O97467). The assay can be described thus: ST_JUDE_LEISH: Cytotoxicity at 2uM final concentration against transgenic Leishmania Mexicana promastigotes LmPfHT that are glucose transport deficient and complemented with the Plasmodium falciparum hexose transporter. Activity is measured by DNA content using SYBR green in vitro.

Assay [3] addresses Glucose transporter (Leishmania mexicana) (UniProt O61059). The assay can be described thus: ST_JUDE_LEISH: Cytotoxicity at 2uM final concentration against transgenic Leishmania Mexicana promastigotes LmGT2 that are glucose transport deficient and complemented with the L. Mexicana glucose transporter 2. Activity is measured by DNA content using SYBR green in vitro.

Sequence of Solute carrier family 2, facilitated glucose transporter member 1 (Homo sapiens) (P11166 whole entry): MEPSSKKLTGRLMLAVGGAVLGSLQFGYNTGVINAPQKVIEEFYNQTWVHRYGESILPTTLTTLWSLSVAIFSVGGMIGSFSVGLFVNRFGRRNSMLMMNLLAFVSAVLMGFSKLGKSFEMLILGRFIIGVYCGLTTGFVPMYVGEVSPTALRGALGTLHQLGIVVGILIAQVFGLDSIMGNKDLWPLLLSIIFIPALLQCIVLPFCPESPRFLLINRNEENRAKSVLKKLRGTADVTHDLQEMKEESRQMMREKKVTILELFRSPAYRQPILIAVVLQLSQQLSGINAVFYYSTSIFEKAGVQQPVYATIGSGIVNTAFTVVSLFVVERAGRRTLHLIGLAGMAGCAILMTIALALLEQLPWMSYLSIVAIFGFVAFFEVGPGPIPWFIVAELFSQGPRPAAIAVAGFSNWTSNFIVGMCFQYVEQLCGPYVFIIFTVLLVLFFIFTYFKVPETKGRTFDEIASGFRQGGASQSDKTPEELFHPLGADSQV

As to `O=C(Nc1cc(=O)[nH]c2nc(-c3ccccc3)nn12)C1CCCCC1`, the inhibition in assay [1] came out at 2.3%; in assay [2] it was 2.44%; in assay [3] it was 3.26%.
Take `COCCNCc1ccc(-c2ccc(CNC3CCN(Cc4ccccc4)CC3)cc2)cc1`: the inhibition in assay [1] came to 0.78%; in assay [2], 2.82%; in assay [3], 5.2%.
For the compound `COc1ccccc1OCCN(CC(O)COc1cccc2[nH]c3ccccc3c12)CC(O)COc1cccc2[nH]c3ccccc3c12` (configuration not stated), the inhibition was 3.01% in assay [1], 2.43% in assay [2] and 2.35% in assay [3].
Consider `Cc1cccc(Cl)c1S(=O)(=O)Nc1cccc(CCN2CCC(N3CCCCC3)CC2)c1`, for which the inhibition is -0.03% in assay [1], -0.24% in assay [2] and -2.34% in assay [3].
With `C=CCc1cc(Br)ccc1OCCCOc1c(N)nc(N)nc1N`, the inhibition in assay [1] was determined as 6.42%; in assay [2], 7.13%; in assay [3], 3.62%.
Take `O=C(Nc1ccc([N+](=O)[O-])cc1Cl)c1cc2ccccc2cc1O`: the inhibition in assay [1] was determined as 0.6%; in assay [2], 1.59%; in assay [3], 1.3%.
In the case of `O=C(c1cccc(-c2cccc(-c3nc4cc(C(F)(F)F)ccc4[nH]3)c2)c1)N1CCCCC1CN1CCC(O)C1` (configuration not stated), the inhibition in assay [1] is -0.81%; in assay [2], -0.87%; in assay [3], -1.32%.
As for `O=C(CCc1nc2c(cnn2-c2ccccc2)c(=O)[nH]1)NC1CCSc2ccccc21` (configuration not stated), the inhibition in assay [1] is 0.18%; in assay [2], 1.79%; in assay [3], -2.08%.
`CC(C)c1cccc(C(NC(=O)[C@H]2Cc3ccccc3CN2C(=O)c2cccc(N3CCOCC3)c2)C2CCCC2)c1` (some centres not stated): the inhibition in assay [1] was 1%; in assay [2], 0.21%; in assay [3], 0.64%.
The matching figures for `O=C(/C=C/c1ccc(Cl)c(Cl)c1)NCCCCN1CCCN(C(=O)Nc2ccc(C(F)(F)F)cc2)CC1`: 3.18%, 4.68% and 1.09%.
On to `COCC(C)n1c(SC(C)C(=O)Nc2cc([N+](=O)[O-])ccc2Cl)nc2ccccc2c1=O` (configuration not stated), for which the inhibition in assay [1] was -1.22%; in assay [2], 1.55%; in assay [3], -1.16%.
Consider `Cc1ccc(C(C)C)cc1CON1C(=N)N=C(N)NC1(C)C`, for which the inhibition in assay [1] stood at 11.2%; in assay [2], 10.7%; in assay [3], 10.9%.
Consider `COc1cccc(C2CCN(CCN3CCC(NC(=O)c4ccc(-c5ccc(C#N)cc5)cc4)CC3)CC2)c1`, for which the inhibition is -1.18% in assay [1], 0.31% in assay [2] and 0.19% in assay [3].
For the compound `CCn1c(-c2ccccc2)cc2nnc3ccccc3c21`, the inhibition in assay [1] was found to be 6.68%; in assay [2], 5.32%; in assay [3], 5.02%.
Taken in the same sequence, the figures for `CCOC(=O)NC1=NC(C)(C)N(OCCCOc2cc(Cl)c(Cl)cc2Cl)C(NC(=O)OCC)=N1` were 2.08%, 0.27% and 1.36%.
Consider `Cc1cccc2nc(-c3ccc(-c4ccc(CNCCNC(=O)c5ccnn5C)cc4)s3)[nH]c12`, for which the inhibition in assay [1] was found to be 9.45%; in assay [2] it was 9.43%; in assay [3], 8.36%.
Regarding `CC(=O)Nc1ccc(CNCCc2ccc(NC(=O)c3cc(Cl)cc(Cl)c3)cc2)cc1`, the figures for the inhibition in assay [1], in assay [2] and in assay [3] were -0.73%, 0.23% and -1.09%, respectively.
The matching figures for `FC(F)(F)c1ccc2[nH]c(-c3cccc(-c4cccc(CNCCN5CCNCC5)c4)c3)nc2c1`: -0.06%, 3.11% and 1.99%.
The matching figures for `OCCN1CCN(C(=S)NC2CCCCC2)CC1`: -1.08%, -1.56% and -1.81%.
The matching figures for `Oc1ccc2[nH]cc(C3CCN(CCCNCc4ccc(-c5ccccc5)cc4)CC3)c2c1`: 5.26%, 8.52% and 2.61%.
Turning to `O=C(NC1CCN(Cc2ccc3c(c2)OCCO3)CC1)c1ccc(-c2cccc(C(F)(F)F)c2)s1`, the inhibition turned out to be 3.14% in assay [1], 1.52% in assay [2] and 2.57% in assay [3].
For `COc1ccc(NC(=O)c2cc(NC(=O)C3(N)CC3)c(=O)n(Cc3ccc(C(N)=O)cc3)c2)cc1`, the inhibition in assay [1] turned out to be 0.5%; in assay [2] it was 3.44%; in assay [3], 2.12%.
As for `CCC(C)CN1CCN(c2ccc(NC(=O)c3cccs3)cc2)C(C)C1` (configuration not stated), the figures for the inhibition in assay [1], in assay [2] and in assay [3] were 8.34%, 9.28% and 5.37%, respectively.
Consider `C[C@@]12C[C@@H](Nc3nc(NCCc4ccc(O)cc4)nc(N4CCNCC4)n3)C[C@@H](C1)c1cccc(Cl)c1O2`, for which the inhibition was -1.38% in assay [1], -1.84% in assay [2] and 2.14% in assay [3].
Take `CC(C)[C@H](NC(=O)NC1CCC(CCN2C3CCC2CC(OC(=O)C(CO)c2ccccc2)C3)CC1)C(O)(c1ccccc1)c1ccccc1` (some centres not stated): the values for the inhibition in assay [1], in assay [2] and in assay [3] were 3.62%, 3.92% and 1.15%, respectively.
Take `CN(CCN)Cc1cccc(-c2ccc(-c3nc4cc(C(F)(F)F)ccc4[nH]3)s2)c1`: the inhibition in assay [1] came out at 10.8%; in assay [2] it was 11.3%; in assay [3] it was 8.17%.
Consider `COc1ccc(CNCc2ccccc2)cc1-c1cccc(S(=O)(=O)NCCN2CCCC2)c1`, for which the inhibition in assay [1] was 1.03%; in assay [2] it was 1.05%; in assay [3], -3.15%.
For `CCCCOC(=O)C1=C(C)NC2=C(C(=O)CC(c3ccc(OC)c(OC)c3)C2)C1c1ccc(O)cc1` (configuration not stated), the inhibition in assay [1] was determined as 10.4%; in assay [2] it was 1.48%; in assay [3] it was 3.3%.
Taken in the same sequence, the figures for `COc1ccccc1-n1ccnc1SCC(=O)Nc1cc(C(F)(F)F)ccc1Cl` were -3.59%, -0.64% and -1.83%.
With `Cc1noc(C)c1-c1cccc(CNCc2cccc(-c3cccc(-c4nc5cc(F)ccc5[nH]4)c3)c2)c1`, the values for the inhibition in assay [1], in assay [2] and in assay [3] were -2.23%, 5% and 0.55%, respectively.
Taken in the same sequence, the figures for `CCOc1cc(C(=O)NCCCN2CCCCC2C)ccc1-c1nc2cc(Cl)ccc2[nH]1` (configuration not stated) were 2.37%, 2.23% and 0.87%.
Consider `CC(C)(CNC(=O)[C@@H]1CCCCN1)c1nc(-c2ccc(Cl)c(O)c2)c(-c2ccncc2)[nH]1`, for which the inhibition in assay [1] was found to be 2.07%; in assay [2], 2.19%; in assay [3] it was 1.02%.
The matching figures for `Cn1cnc(-c2ccc3c(c2)CCN(CCC2CCC(NC(=O)/C=C/c4ccc(F)cc4)CC2)CC3)c1` (configuration not stated): 54.7%, 70.5% and 60.9%.
As for `CCOC(=O)CNC(=O)N(CCN(Cc1ccccc1)C(=O)NCC(=O)OCC)Cc1ccccc1`, the inhibition in assay [1] turned out to be 0.94%; in assay [2] it was 2.07%; in assay [3] it was 1.35%.
Taken in the same sequence, the figures for `COc1ccc2nccc(CCC3(O)CCC(NCc4cc5c(cc4F)SCC(=O)N5)CC3)c2c1` (configuration not stated) were 0.25%, 2.45% and -2.7%.
Consider `CC(=O)c1ccc2c(c1)CCN(CCC1CCC(NC(=O)c3cc4ccccc4[nH]3)CC1)CC2` (configuration not stated), for which the inhibition was 2.67% in assay [1], -0.31% in assay [2] and 3.71% in assay [3].
For `COc1ccccc1Oc1c(N(C)S(=O)(=O)c2ccc(C(C)C)cc2)nc(C(F)(F)F)nc1N(C)S(=O)(=O)c1ccc(C(C)C)cc1`, the inhibition in assay [1] is 0.63%; in assay [2], 1.97%; in assay [3], 1%.
Turning to `COc1cccc(NC(=O)c2cc(C(=O)Nc3cccc(OC)c3)cc([N+](=O)[O-])c2)c1`, the inhibition in assay [1] worked out at 2.37%; in assay [2] it was 3.98%; in assay [3] it was 1.08%.
As to `CCOC(=O)c1nc2ccc(SC3CCCCC3)cn2c1Br`, the inhibition in assay [1] came out at 1.75%; in assay [2], 0.06%; in assay [3], 5.65%.
As to `CS(=O)(=O)N(c1ccccc1)c1cc(C(=O)N[C@@H](Cc2ccccc2)[C@H](O)CNC2CCCCC2)cc(N2CCCC2=O)c1`, the inhibition in assay [1] was 1.9%; in assay [2], 1.63%; in assay [3], 0.49%.
`Clc1ccc2c(NN=Cc3ccccc3)ccnc2c1`: the inhibition in assay [1] was found to be 7.48%; in assay [2], 6.89%; in assay [3], 7.07%.
For `Cc1cc(N2CCCCC2)nc2ccc(NC(=O)c3cncc(Br)c3)cc12`, the inhibition was 10.7% in assay [1], 9.8% in assay [2] and 6.57% in assay [3].
Taken in the same sequence, the figures for `Cc1cc(=NN=Cc2ccc(F)cc2)c2ccc(F)cc2[nH]1` were 0.14%, 0.15% and -0.46%.
The matching figures for `Cc1cc(N2CCCC2)nc(Nc2ccc(NC(=O)c3ccccc3)cc2)n1`: 1.14%, 6.69% and 3.09%.
With `CNC(=O)c1ccccc1Nc1nc(Nc2ccc(N3CCOCC3)cc2)ncc1Cl`, the values for the inhibition in assay [1], in assay [2] and in assay [3] were 77.2%, 84.9% and 74.6%, respectively.
Consider `CC1(CCc2ccccc2)N=C(N)N=C(N)C1c1ccc(Cl)c(Cl)c1` (configuration not stated), for which the results for the inhibition in assay [1], in assay [2] and in assay [3] were 9.55%, 9.47% and 8.62%, respectively.
For the compound `COc1cc(OC)cc(-c2nn(-c3ccc([N+](=O)[O-])cc3C#N)c(=S)n2CC2CCCO2)c1` (configuration not stated), the results for the inhibition in assay [1], in assay [2] and in assay [3] were 2.04%, 1.07% and -7.78%, respectively.
Consider `CCCc1cc(=O)[nH]c(-n2nc(C)cc2NC(=O)CC(c2ccccc2)c2ccccc2)n1`, for which the inhibition was -2.15% in assay [1], 1% in assay [2] and 2.15% in assay [3].
As to `N#Cc1ccc2c(c1)CCN(CCC1CCC(Nc3ncnc4ccccc34)CC1)C2` (configuration not stated), the figures for the inhibition in assay [1], in assay [2] and in assay [3] were 10.7%, 3.96% and 4.21%, respectively.
In the case of `CCC[C@@H]([C@@H](CC1CCCCC1)C(=O)N[C@H](C(=O)Nc1nccs1)[C@@H](C)OCc1ccccc1)N(O)C=O`, the inhibition in assay [1] was found to be 6.17%; in assay [2], 3.62%; in assay [3] it was 2.53%.
For `Cc1cc(Nc2ccc3ccccc3c2)n2ncnc2n1`, the inhibition in assay [1] is -0.63%; in assay [2], -3.58%; in assay [3], -1.18%.
For the compound `CN(CCc1ccccc1)c1ncc(-c2cccc(CNCCC3CCCN3C)c2)cn1` (configuration not stated), the inhibition in assay [1] worked out at 111%; in assay [2] it was 67%; in assay [3], 109%.
Taken in the same sequence, the figures for `COCCn1c(-c2cccc(Cl)c2)nn(-c2ccc([N+](=O)[O-])cc2C#N)c1=S` were 3.84%, -0.81% and 3.5%.
`Clc1nc2ccccn2c1C=Cc1ccc2ccccc2n1`: the inhibition in assay [1] came out at 2.64%; in assay [2], 3.43%; in assay [3], 2.76%.

By inhibition is commonly meant the relative decrease from the control value, in per cent.
